Source: PubChem BioAssay
p53ts 39C kill: p53ts cell cytotoxicity, nonpermissive temperature; H1299-p53A138V viability at 39C, ATP luminescence, 24 h; Potency, µM (top dose mostly 46.1 µM), without a hit: at the highest dose activity change, negative = cell killing, hits mostly cytotoxic; actives 1.5% (n = 130,000); AID 902; note: % is set by controls: 0 for no effect and ±100 for the full control effect; nearly all actives have a fitted effect of over 55% in size
Casp7 inh: caspase-7 (human) inhibition, allosteric or competitive; P55210; recombinant caspase-7, Ac-DEVD-AFC fluorescence rate; Potency, µM (highest dose often 57.5 µM), without a hit: top-dose activity change, negative = inhibition, most hits filed as inhibitors; actives 0.02% (n = 75,000); active = well fitted inhibition curve with a large enough effect in the main read-out, with a control signal flat, not every such curve was filed as active; inconclusive = small, poorly fitted or top-dose-only effect, or a change in a side signal; note: % of control where 0% means no effect
p53ts 32C tox: kills p53ts cells at the permissive temperature. H1299-p53A138V at 32C, ATP luminescence viability, 24 h. Potency, µM (highest dose often 46.1 µM), for inactives: top-dose activity change, negative = cytotoxicity, most hits filed as cytotoxic. actives 0.93% (n = 130,000). AID 924;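 note: 0% = DMSO and -100% = full killing by reference compound; nearly all actives have a fitted effect of over 55% in size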
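Viability by ATPlite luminescence after 24 h compound treatment (up to 46 uM) at the permissive 32C. Cells are H1299 carrying p53 A138V. Scale runs from DMSO basal to 100 uM tamoxifen as full kill; AC50 from Hill fits.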
IkB sig inh: suppresses IkB signaling in ABC-DLBCL reporter cells; actives 0.04% (n = 110,000); ABC-DLBCL IkBa-CBG/CBR dual luciferase ratio, 4 h; response scale: scaled: untreated 0%, proteasome inhibitor 100%; Potency, µM (highest dose often 57.1 µM), without a hit: at the top dose IkBa stabilization activation; active = well fitted curve in the direction sought with a large enough effect in the signal ratio, not every such curve was filed as active; inconclusive = small, poorly fitted or top-dose-only effect, or a change in a side signal; the % refers to the signal ratio;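 note: the direction sought is a rising ratio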
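In this assay, an IκBα–CBG68 fusion accumulates when IKK-driven degradation is blocked; native CBR normalizes for cell number. OCI-Ly3 cells were treated 4 h with compound and doxycycline, then green and red light read after Chroma-Glo addition.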
FLuc inh: inhibitors of firefly luciferase; P08659; purified firefly luciferase, luminescence, 8 min; Potency, µM (titrated, usually from 57.1 µM), for inactives: at the highest dose activity change, negative = inhibition, usual class: inhibitors; actives 2.2% (n = 72,000); AID 411; note: % is set by controls: 0 for no effect and ±100 for the full control effect; nearly all actives have a fitted effect of over 40% in size
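Here, luciferase activity is measured as luminescence following an 8 min room-temperature reaction at 10 uM ATP, pH 7.2. Every library sample is titrated.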
Caspase-1 inhib: caspase-1 (human) inhibition, allosteric or competitive. P29466. Caspase-1 enzyme, Ac-WEHD-AFC fluorogenic rate. Potency, µM (titrated, usually from 57.5 µM), without a hit: at the top dose activity change, negative = inhibition, hits mostly inhibitors. actives 0.03% (n = 75,000);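 note: plate controls were vehicle for no effect and no substrate for full effect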
* marks the source's active call; other numbers are inactive results; u = inconclusive; x = no result shown; ! = repeats disagree; [ ] = remark or other dose. Shown are actives, neighbours in structure and some others; about 2.5% of the full set was active somewhere. Unless noted, calls come from the whole dose curve; as a rule, active = well fitted curve in the direction sought with a large enough effect; inconclusive = small, poorly fitted or top-dose-only effect, or another doubt; inactive = no such curve, though single readings can be large; an effect the other way counts as inactive or inconclusive. Potency is the fitted concentration of half-maximal effect.

SMILES | p53ts 39C kill | Casp7 inh | p53ts 32C tox | IkB sig inh | FLuc inh | Caspase-1 inhib
COc1ccc(-c2cc(C(=O)Nc3cccc(C(C)=O)c3)no2)cc1 | -5.8% | 0.8% | -14.2% | -0.9% | -2.8% | 0.0%
COc1ccc(N2CCN(C(=O)CSc3ncccc3-c3nc4ccccc4[nH]3)CC2)cc1 | -15.9% | -4.4% | -24.4% | u | 12.6µM* | -4.9%
O=C(N[C@@H](Cc1ccccc1)C(=O)O)c1ccccc1 | -1.4% | 0.5% | 7.3% | x | x | -1.8%
Nc1nc(Cl)nc2c1ncn2[C@@H]1O[C@@H](CO)[C@@H](O)[C@H]1O | 12.6µM* | -0.5% | 15.8µM* | u | -0.1% | -2.8%
COc1ccc(CC(=O)Nc2cccc(-c3nnc(-c4ccc(C)cc4)o3)c2)cc1OC | -9.3% | -2.9% | u | u | 3.16µM* | -0.8%
c1ccc(CNc2nc3ccccc3[nH]2)cc1 | u | 1.0% | 10µM* | -0.8% | 12.6µM* | 3.2%
CCc1ccc(CCOc2ccc(CC3SC(=O)NC3=O)cc2)nc1 (configuration not stated) | 3.9% | -0.6% | -8.1% | x | x | 1.6%
COc1ccc(CCN(C)CCc2ccc(OC)c(OC)c2)cc1OC | -9.7% | -0.4% | -2.1% | -0.3% | -3.8% | -1.6%
Clc1ccccc1-c1nccc(-n2ccnc2)n1 | 0.2% | -0.1% | -1.6% | -2.2%[11.4 µM] | -1.1%[2.29 µM] | -0.3%
Cc1cc(C(=O)COC(=O)C2COc3ccccc3O2)c(C)n1CC1CCCO1 (configuration not stated) | -5.7% | -1.0% | -6.2% | -1.3% | 15.8µM* | -5.4%
CCCC(=O)Nc1cccc(NC(=O)c2ccc3c(c2)OCCO3)c1 | u | 0.2% | u | u | 15.8µM* | 0.2%
O=C(Nc1ccc2c(c1)OCCO2)c1ccc(NC(=O)C2CCCO2)cc1 (configuration not stated) | u | 1.9% | u | 1.3% | 12.6µM* | -0.7%
CCOc1ccc2nc(N3CCN(C(=O)CS(=O)(=O)c4ccc(F)cc4)CC3)sc2c1 | 6.31µM* | x | 14.1µM* | u | x | x
COc1ccccc1-c1nc(NCCc2cnc[nH]2)c2ccccc2n1 | -9.9% | 0.0% | 1.3% | -5.9%[11.4 µM] | -2.9%[2.29 µM] | -1.4%
Cc1ccc(S(=O)(=O)c2nc(-c3ccc(F)cc3)oc2N2CCN(c3ccccc3)CC2)cc1 | 13.7% | x | 12.4% | 0.0% | x | x
N[C@@H](CSC(=O)c1ccccc1)C(=O)O | -2.5%[9.22 µM] | -3.0%[11.5 µM] | 2.8%[9.22 µM] | -0.6%[11.4 µM] | 1.6%[11.4 µM] | -2.7%[11.5 µM]
CCOc1ccc(NC(=O)c2cccc3c2C(=O)N(Cc2cccnc2)C3)cc1 | u | -1.9% | u | -0.3% | 3.98µM* | 0.7%
COc1cc2c(C=O)c3c4c(cc(OC)c(OC)c4c2cc1OC)CCN3C | 15.8µM* | -25.6% | u | x | x | u
CCOc1ccccc1NC(=O)Cn1cnc2c(cnn2-c2ccc(C)c(C)c2)c1=O | -7.0% | -0.7% | 21.0% | -0.2% | 3.1% | 1.3%
CCc1nnc2n1N(C(C)=O)C(c1ccc(C(C)(C)C)cc1)=C(C(C)=O)S2 | 12.6µM* | x | -8.2% | u | x | x
CCc1ccc(NC(=O)CSc2nc3n[nH]c(C)c3c(=N)n2-c2ccccc2C)cc1 | 10µM* | x | -10.6% | 2.0% | x | x
COc1ccccc1CNc1nc(-c2ccc(C(=O)N(C)C)cc2)nc2ccccc12 | -10.1% | -4.4% | 1.4% | -3.5%[11.4 µM] | -3.9%[2.29 µM] | -5.5%
COc1cccc(Nc2nc(-c3sc(N)nc3C)cs2)c1 | -5.9% | -10.6% | 11.4% | 1.6% | -20.7% | -8.3%
O=S(=O)(NCCO)c1cccc2cccnc12 | 2.9% | -3.6% | 6.4% | 2.5% | 0.7% | -1.5%
CSc1ncc(C(=O)NCc2ccccc2)c(-c2ccccc2)n1 | x | x | -3.8% | x | x | x
SMILES | p53ts 39C kill | Casp7 inh | p53ts 32C tox | IkB sig inh | FLuc inh | Caspase-1 inhib
CCc1cc2cc(C(=O)Nc3ccc(F)cc3)sc2s1 | 10.9% | x | 9.3% | x | x | x
Cn1c(=O)c2c(ncn2CC(=O)N/N=C/c2ccco2)n(C)c1=O | 10.9% | x | -7.9% | x | x | x
Cc1ccc(NC(=O)c2c(C)oc3ccc(O)c(CN4CCCCC4)c23)cc1 | -4.7% | x | -0.5% | u | x | x
COc1ccc2cc(C(=O)NCc3ccc4c(c3)CCN4C(=O)c3ccc(F)cc3)[nH]c2c1 | -16.6% | x | -0.6% | u | x | x
CC1(C)CC(=O)c2cc(C(=O)NCc3ccco3)c(=O)n(-c3ccc(Cl)cc3)c2C1 | -0.1% | -0.7% | -0.2% | 2.3% | 1.0% | 0.7%
CCOc1ccc2c(c1)sc(N)[n+]2Cc1cc(C)cc2cccnc12 | -14.2% | x | -7.1% | x | x | x
CCOC(=O)c1cc(-c2ccc(C)cc2)n(CCC(=O)Nc2ccc(C(C)C)cc2)c1C | -2.0% | x | 9.9% | u | x | x
Cc1ccc(-c2ccc(OCC(=O)N3CCOCC3)cc2)cc1 | -21.4% | -2.6% | -29.5% | 0.4% | 12.6µM* | -0.2%
COC(=O)[C@@]1(C)CCC[C@@]2(C)c3ccc(O)c(C(C)C)c3CCC21 (some centres not stated) | 20µM* | -4.9% | u | x | x | -4.4%
CC(=O)Nc1ccc2c(c1)ncn2C | 7.5% | x | -3.2% | x | x | x
CCN(CC)S(=O)(=O)c1cc(C(=O)Nc2ccc(Cl)cn2)ccc1C | u | -1.7% | u | u | 7.94µM* | -3.0%
COC(=O)c1ccc2c(=O)n(CCCCCC(=O)N3CCN(c4ccc(F)cc4)CC3)c(=O)[nH]c2c1 | -5.9% | 1.3% | 1.6% | 0.4% | 2.4% | -1.9%
Cc1nn(-c2ccc(C(=O)O)cc2)c(N)c1-c1ccccc1 | 10µM* | -0.8% | 7.94µM* | u | 12.6µM* | -0.5%
Cc1ccc(S(=O)(=O)NCC(Nc2cccc(Cl)c2)c2ccccc2)cc1 (configuration not stated) | 15.8µM* | x | u | u | x | x
Cc1[nH]n(-c2ccccc2)c(=O)c1/C=N\NC(=O)C1COc2ccccc2O1 (configuration not stated) | 14.1µM* | x | x | x | x | x
Cc1ccc2nc(C3CCN(C(=O)NCc4ccccc4)CC3)[nH]c2c1 | -5.6% | -1.1% | -8.3% | -0.5% | -23.6% | -0.5%
CCN(C(=O)c1cnc2ccc(C)cn2c1=O)c1ccccc1 | 6.2% | x | 3.5% | -3.8% | x | x
CCCC1(C(=O)OCC)NC(c2ccc(N(C)C)cc2)C2C(=O)N(c3ccc(OCC)cc3)C(=O)C21 (configuration not stated) | -2.5% | -2.6% | -1.4% | 1.2% | -3.8% | -1.9%
CC(C)CCNC(=O)c1ccc2c(c1)nc1n2CCCCC1 | 3.16µM* | x | 15.8µM* | u | x | x
COc1ccc(CCN2C(=NC(=O)CCC(=O)O)SC3CS(=O)(=O)CC32)cc1OC (configuration not stated) | -0.5% | -1.2% | 1.8% | 11.8% | 12.6µM* | 2.4%
O=C(NCCc1ccncc1)c1ccccc1F | 1.6% | 0.3% | 3.4% | -0.3% | -4.1% | -0.1%
Cc1nc2ccc(NC(=O)Cc3ccc4c(c3)OCCO4)cc2s1 | -0.4% | x | x | x | x | x
COc1ccc(Cn2ccc3nc(C)c(C(=O)Nc4ccc(OC)c(OC)c4)cc3c2=O)cc1 | -7.3% | x | -2.1% | -0.8% | x | x
Cc1ccnc(Nc2nc3ccccc3o2)n1 | 7.94µM* | -0.8% | 5.01µM* | u | 6.31µM* | 1.1%
